Results on 21 compounds are retold here after PubChem BioAssay (Tox21).

Each structure is given as a SMILES string. Where “and” joins values, the source holds several entries; their conditions need not be identical. Equal entries are not always repeated. Records with an inconclusive call do not appear. Where a structure was tested more than once in an assay, its records may differ in their call. Calls of active or inactive are those of the source. Unless noted, calls follow the shape of the dose curve; as a rule, active = well fitted curve in the direction sought with a large enough effect in the repeat runs; inconclusive = weak or mixed curves; inactive = no such curve, though single readings can be large; an effect the other way counts as inactive or inconclusive.

Experiment [1] is described as follows: qHTS assay for small molecule agonists of the p53 signaling pathway (AID 651631; calls by dose curve; also: nearly all actives have a fitted effect of over 15% in size; also: potency is read from the fitted curve at half-maximal effect). The procedure, abridged: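 HCT-116 cells carrying a stable p53 response element–beta-lactamase reporter were plated, rested 5 h at 37 °C, then exposed to compound in DMSO for 16 h at 37 °C; reporter activity was read as FRET substrate fluorescence after 2 h at room temperature.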

Experiment [2] is described as follows: qHTS assay for small molecules that induce genotoxicity in human embryonic kidney cells expressing luciferase-tagged ATAD5 (AID 651632). Also: nearly all actives have a fitted effect of over 15% in size. Also: potency is read from the fitted curve at half-maximal effect. The method, boiled down:
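Genotoxicity read-out via ATAD5-luciferase: HEK293T cells, 16 hr compound incubation at 37C, Amplite detection.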

A short description of experiment [3]: qHTS assay for small molecule agonists of the p53 signaling pathway - cell viability (AID 651633; calls by dose curve; also: nearly all actives have a fitted effect of over 30% in size; also: potency is read from the fitted curve at half-maximal effect). The method, boiled down:
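p53RE-bla cells were treated with compound for 16 hours at 37 C. Cytotoxicity was then measured as CellTiter-Glo luminescence after 30 min at room temperature.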
(In qHTS, concentration-response curves come from the screen itself.)

Experiment [4] is described as follows: qHTS assay for small molecules that induce genotoxicity in human embryonic kidney cells expressing luciferase-tagged ATAD5 - cell viability (AID 651634; calls by dose curve; also: nearly all actives have a fitted effect of over 25% in size; also: potency is read from the fitted curve at half-maximal effect). The procedure, abridged:
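Live-cell protease activity (CellTiter-Fluor, fluorescence) indicates viability. HEK293T cells with luciferase-tagged ATAD5; 15.5 hr compound treatment at 37C.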

The nature of experiment [5]: qHTS assay for small molecule disruptors of the mitochondrial membrane potential - cell viability (AID 720634; calls by dose curve;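 also: human HepG2 liver cancer cells; series mostly up to about 83 µM; nearly all actives have a fitted effect of over 20% in size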). The procedure, abridged: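 Human hepatoma HepG2 cells were treated for 1 hr with test chemicals, then given m-MPI dye and CellTiter-Glo. Cell viability reflects luminescence proportional to cellular ATP.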
The nature of experiment [6]: qHTS assay to test for compound auto fluorescence at 590 nm (red) in HepG2 cells (AID 720674). The procedure, abridged: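 Fluorescence at 590 nm emission following 540 nm excitation was recorded from HepG2 wells one hour after compound transfer, with DMSO-only wells as vehicle and Rose Bengal sodium equivalency as the scale.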
A short description of experiment [7]: qHTS assay to test for compound auto fluorescence at 535 nm (green) in HepG2 cells (AID 720675).
A short description of experiment [8]: qHTS assay to test for compound auto fluorescence at 460 nm (blue) in HEK293 cells (AID 720678). The procedure, abridged: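 Intrinsic compound fluorescence is recorded in live HEK293 cultures after overnight incubation at 37C, 5% CO2, using excitation 405 nm and emission 460 nm. Values are referenced to triamterene.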
Experiment [9] is described as follows: qHTS assay to test for compound auto fluorescence at 590 nm (red) in HEK293 cells (AID 720679). The procedure, abridged:
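Red autofluorescence, HEK293 cells: 2,000 cells/well; attach 4-5 hr 37C; add 23 nL cpd or DMSO; incubate o/n 37C 5% CO2; read Ex540/Em590; Rose Bengal sodium reference.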

Experiment [10] is described as follows: qHTS assay for small molecule disruptors of the mitochondrial membrane potential (AID 720635). Also: potency is read from the fitted curve at half-maximal effect. The method, boiled down: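 HepG2 cells exposed to compound 1 hr at 37C, then Mito-MPS dye 30 min. Ratio read of aggregate (540/590 nm) versus monomer (490/535 nm) fluorescence.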

With `c1ccncc1`, the Potency entry in experiment [1], in experiment [2], in experiment [3], in experiment [4], in [5] and in experiment [6] was “inactive” in each case. Moreover, the Potency entry in experiment [7] and in experiment [9] was “inactive” each time. For the same compound, the result in [8] was inactive.

Consider `CCCCNS(=O)(=O)c1ccccc1`, for which the Potency entry in [1], in experiment [2], in [3], in [4], in experiment [5] and in experiment [6] was “inactive” each time. Also, the Potency result in experiment [7] and in experiment [9] was “inactive” in each case. In experiment [10], the Potency was 48.6 µM (active).

On to `Cc1c(OCC(F)(F)F)ccnc1CS(=O)c1nc2ccccc2[nH]1` (stereo unspecified), for which the Potency result in experiment [1], in experiment [2], in experiment [3], in experiment [4], in experiment [5] and in experiment [6] was “inactive” in each case. Further, the Potency result in experiment [7] and in experiment [9] was “inactive” each time. In experiment [10], the Potency is 54.5 µM (active). Further, the outcome in experiment [8] was inactive.

As to `CC(C)OB(OC(C)C)OC(C)C`, the Potency result in [1], in experiment [2], in experiment [3], in experiment [4], in [5] and in experiment [10] was “inactive” in each case. Moreover, the Potency entry in experiment [6], in experiment [7] and in experiment [9] was “inactive” in each case. Also, in [8], the compound was called inactive.

On to `CC(C)OC=O`, for which the Potency entry in experiment [1], in [2], in [3], in experiment [4], in [5] and in experiment [10] was “inactive” in each case. In addition, the Potency entry in experiment [6], in experiment [7] and in experiment [9] was “inactive” in each case.

For `COC(=O)c1ccccc1`, the Potency result in experiment [1], in experiment [2], in [3], in experiment [4], in [5] and in [10] was “inactive” each time. Further, the Potency entry in experiment [6], in experiment [7] and in experiment [9] was “inactive” in each case. Moreover, the compound was called inactive in experiment [8].

`O=C1c2cccc(O)c2C(=O)c2c(O)cccc21`: the Potency in [1] is 19.5 µM (active); in [10], 2.37 µM (active) and 3.1 µM (active). Besides, the Potency entry in [2], in experiment [3], in experiment [4], in experiment [5], in experiment [6] and in [7] was “inactive” throughout. Also, the Potency entry in experiment [9] is “inactive”. The result in experiment [8] was inactive.

With `C[C@]12CCC(=O)C=C1CC[C@@H]1[C@@H]2C(=O)C[C@@]2(C)[C@H]1CC[C@]2(O)C(=O)CO`, the Potency result in experiment [1], in experiment [2], in [3], in experiment [4], in [5] and in experiment [6] was “inactive” in each case. The Potency entry in experiment [7] and in [9] was “inactive” throughout. For the same compound, the outcome in [8] was inactive.

With `C[C@]12CC[C@H]3[C@@H](CCC4=CC(=O)CC[C@@]43C)[C@@H]1CC[C@@H]2C(=O)CO`, the Potency result in [1], in [2], in experiment [3], in [4], in experiment [5] and in experiment [10] was “inactive” in each case. Further, the Potency entry in experiment [6], in experiment [7] and in experiment [9] was “inactive” throughout.

For `CN1C(C(=O)Nc2ccccn2)=C(O)c2ccccc2S1(=O)=O`, the Potency result in [1], in [2], in [3], in [4], in [5] and in experiment [6] was “inactive” in each case. Also, the Potency result in [7] and in experiment [9] was “inactive” in each case. For the same compound, the Potency in [10] is 5.69 µM (active) and 4.9 µM (active). The compound was called inactive in experiment [8].

As for `O=CCCCC=O`, the Potency in experiment [1] is 29.8 µM (active) and 33.2 µM (active) and 61.1 µM (active); in experiment [2], “inactive and 59 µM (active)”. The Potency result in experiment [3], in [4], in experiment [5], in experiment [10], in experiment [6] and in experiment [7] was “inactive” each time. The Potency entry in experiment [9] was “inactive”. Moreover, the compound was classed as inactive in experiment [8].

`CN(C)CCC=C1c2ccccc2CCc2ccccc21`: the Potency in experiment [1] was 61.1 µM (active). The Potency entry in experiment [2], in experiment [3], in experiment [4], in [5], in experiment [6] and in experiment [7] was “inactive” throughout. For the same compound, the Potency result in experiment [9] is “inactive”.

Regarding `O=C(Nc1ccc([N+](=O)[O-])cc1Cl)c1cc(Cl)ccc1O`, the Potency in experiment [1] is 298 nM (active) and 611 nM (active); in experiment [2], 75 nM (active) and inactive; in experiment [3], 94.4 nM (active) and 96.9 nM (active); in [4], 596 nM (active) and 2.43 µM (active); in experiment [10] it was 26.6 nM (active) and 9.7 nM (active). Besides, the Potency result in experiment [5], in experiment [6], in [7] and in experiment [9] was “inactive” each time. In [8], the compound was called inactive.

For `COC(C)COC(C)COC(C)CO` (stereo unspecified), the Potency entry in [1], in experiment [2], in [3], in experiment [4], in experiment [5] and in experiment [10] was “inactive” in each case. The Potency result in experiment [6], in experiment [7] and in experiment [9] was “inactive” each time.

As for `O=C=Nc1ccc(Cc2ccc(N=C=O)cc2)cc1`, the Potency result in experiment [1], in [2], in experiment [3], in experiment [4], in [5] and in experiment [10] was “inactive” each time. The Potency result in experiment [6], in experiment [7] and in experiment [9] was “inactive” throughout.

Turning to `CC(CCC(=O)O)(c1ccc(O)cc1)c1ccc(O)cc1`, the Potency entry in [1], in experiment [2], in experiment [3], in [4], in experiment [5] and in [10] was “inactive” in each case. Also, the Potency entry in experiment [6], in experiment [7] and in experiment [9] was “inactive” in each case.

As to `Cc1ncc[nH]1`, the Potency entry in experiment [1], in experiment [2], in [3], in [4], in experiment [5] and in [10] was “inactive” in each case. The Potency entry in experiment [6], in experiment [7] and in experiment [9] was “inactive” each time. Also, the result in experiment [8] was inactive.

Turning to `COC(=O)CCC(=O)OC`, the Potency result in experiment [1], in experiment [2], in experiment [3], in experiment [4], in experiment [5] and in [10] was “inactive” each time. Further, the Potency result in experiment [6], in experiment [7] and in experiment [9] was “inactive” in each case.

Turning to `CN(C)CCN(Cc1cccs1)c1ccccn1`, the Potency result in [1], in experiment [3], in experiment [4], in experiment [5], in experiment [10] and in experiment [6] was “inactive” throughout. In addition, the Potency result in experiment [7] and in experiment [9] was “inactive” in each case. The compound was called inactive in [8].

In the case of `O=C(c1ccccc1)c1ccc(O)cc1O`, the Potency entry in experiment [1], in [2], in [3], in experiment [4], in experiment [6] and in experiment [7] was “inactive” in each case. The Potency result in [9] was “inactive”. Further, the Potency in experiment [10] is 27.8 µM (active) and 61.1 µM (active). For the same compound, the result in experiment [8] was inactive.

On to `c1ccc2c(c1)c1cccc3ccc4cccc2c4c31`, for which the Potency was 60.7 µM (active) in experiment [1]; 3.04 µM (active) and inactive in [3]; 30.6 µM (active) in experiment [10]. In addition, the Potency entry in experiment [4], in experiment [5], in experiment [6], in [7] and in experiment [9] was “inactive” each time. In experiment [8], the outcome was inactive.
